# Targets with a hit are over-represented here; the source holds about 8,800 in all. About 0.5% of all pairs of compound and target were hits. Values without a mark were called inactive.
# Legend:
# Assay in all cases: log2 fold change, soluble protein after heating vs DMSO (PISA); higher = thermal stabilisation; K562 lysate, 10 uM; active = over 0.2 and 3.5 SD of the protein, either way, in both replicates (recomputed)
# erlotinib = compound: C#Cc1cccc(Nc2ncnc3cc(OCCOC)c(OCCOC)cc23)c1 [erlotinib]
# Outline: (§1)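 Dounce homogenisation of K562 pellets in PBS pH 7.4 with 1 mM MgCl2 produced a crude extract, used at 1 mg/mL protein. Exposure to 10 μM compound lasted 30 min, and aliquots were then heated for 3 min across 48°C-58°C, pooled and brought to 0.5% NP-40 at 4°C. The supernatant after 21,000xg for 90 min was quantified by TMTpro 16plex LC-MS/MS with channel sums equalised. Duplicate values are given as log-two fold change in thermal stability relative to solvent controls.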
# [1] = compound: C/C(=N\NC(=O)C1=CC(=CC=C1)S(=O)(=O)N2CCOCC2)/C3=C(C=CC(=C3)Cl)O
# Outline: as §1
# [2] = compound: C1=CC(=CC=C1C2=NC3=C(N2)C=C(C=C3)C(=O)N)OC4=CC=C(C=C4)Cl
# Outline: as §1
# [3] = compound: C1=CC2=C(C=CC(=C2)/C=C\3/C(=O)NC(=NCC4=CC=CS4)S3)N=C1
# Outline: as §1
# [4] = compound: C1=CC2=NC=CN=C2C=C1/C=C/3\C(=O)NC(=O)S3
# Outline: as §1
# [5] = compound: C1=CC=C(C=C1)C2=NC(=C(N2)C3=CC=NC=C3)C4=CC(=C(C=C4)Cl)O
# Outline: as §1
# [6] = compound: C1=CC=C2C(=C1)C3=NNC4=CC=CC(=C43)C2=O
# Outline: as §1
# [7] = compound: C1CCN(C1)C(=O)NC2=CC=CC(=C2)NC3=NC=C(C(=N3)NCCC4=CN=CN4)Br
# Outline: as §1
# [8] = compound: C1CN(CCC1(CC2=CC=C(C=C2)Cl)N)C3=NC=NC4=C3C=CN4
# Outline: as §1
# IRAK-1-4 Inhibitor I = compound: C1COCCN1CCN2C3=CC=CC=C3N=C2NC(=O)C4=CC(=CC=C4)[N+](=O)[O-] [IRAK-1-4 Inhibitor I]
# Outline: as §1
# Sequence of UniProt P10244 (P10244 whole entry, looked up): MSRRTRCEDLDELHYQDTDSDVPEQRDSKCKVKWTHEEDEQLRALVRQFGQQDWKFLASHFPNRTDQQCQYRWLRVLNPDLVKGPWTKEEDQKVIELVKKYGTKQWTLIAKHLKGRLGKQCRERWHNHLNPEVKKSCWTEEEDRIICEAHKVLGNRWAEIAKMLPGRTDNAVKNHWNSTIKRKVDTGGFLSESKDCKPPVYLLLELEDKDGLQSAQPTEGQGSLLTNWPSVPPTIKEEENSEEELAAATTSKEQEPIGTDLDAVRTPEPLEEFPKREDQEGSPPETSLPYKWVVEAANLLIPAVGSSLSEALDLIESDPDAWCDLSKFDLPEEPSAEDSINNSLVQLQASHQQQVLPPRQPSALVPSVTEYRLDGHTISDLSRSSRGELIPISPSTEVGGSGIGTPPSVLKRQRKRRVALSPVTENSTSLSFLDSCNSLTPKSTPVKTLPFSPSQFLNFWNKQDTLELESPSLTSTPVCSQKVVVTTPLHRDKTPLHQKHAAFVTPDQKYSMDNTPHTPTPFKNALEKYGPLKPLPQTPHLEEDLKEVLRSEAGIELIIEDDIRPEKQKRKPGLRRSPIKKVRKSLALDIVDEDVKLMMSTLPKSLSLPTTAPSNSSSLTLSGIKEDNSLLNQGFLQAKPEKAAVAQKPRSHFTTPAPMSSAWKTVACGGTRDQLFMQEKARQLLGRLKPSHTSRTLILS
# Sequence of UniProt Q9BRA0 (Q9BRA0 whole entry, looked up): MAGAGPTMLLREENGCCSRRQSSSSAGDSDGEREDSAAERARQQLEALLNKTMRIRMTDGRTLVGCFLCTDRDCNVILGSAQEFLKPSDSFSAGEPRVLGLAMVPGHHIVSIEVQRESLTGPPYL
# Sequence of UniProt Q15021 (Q15021 whole entry, looked up): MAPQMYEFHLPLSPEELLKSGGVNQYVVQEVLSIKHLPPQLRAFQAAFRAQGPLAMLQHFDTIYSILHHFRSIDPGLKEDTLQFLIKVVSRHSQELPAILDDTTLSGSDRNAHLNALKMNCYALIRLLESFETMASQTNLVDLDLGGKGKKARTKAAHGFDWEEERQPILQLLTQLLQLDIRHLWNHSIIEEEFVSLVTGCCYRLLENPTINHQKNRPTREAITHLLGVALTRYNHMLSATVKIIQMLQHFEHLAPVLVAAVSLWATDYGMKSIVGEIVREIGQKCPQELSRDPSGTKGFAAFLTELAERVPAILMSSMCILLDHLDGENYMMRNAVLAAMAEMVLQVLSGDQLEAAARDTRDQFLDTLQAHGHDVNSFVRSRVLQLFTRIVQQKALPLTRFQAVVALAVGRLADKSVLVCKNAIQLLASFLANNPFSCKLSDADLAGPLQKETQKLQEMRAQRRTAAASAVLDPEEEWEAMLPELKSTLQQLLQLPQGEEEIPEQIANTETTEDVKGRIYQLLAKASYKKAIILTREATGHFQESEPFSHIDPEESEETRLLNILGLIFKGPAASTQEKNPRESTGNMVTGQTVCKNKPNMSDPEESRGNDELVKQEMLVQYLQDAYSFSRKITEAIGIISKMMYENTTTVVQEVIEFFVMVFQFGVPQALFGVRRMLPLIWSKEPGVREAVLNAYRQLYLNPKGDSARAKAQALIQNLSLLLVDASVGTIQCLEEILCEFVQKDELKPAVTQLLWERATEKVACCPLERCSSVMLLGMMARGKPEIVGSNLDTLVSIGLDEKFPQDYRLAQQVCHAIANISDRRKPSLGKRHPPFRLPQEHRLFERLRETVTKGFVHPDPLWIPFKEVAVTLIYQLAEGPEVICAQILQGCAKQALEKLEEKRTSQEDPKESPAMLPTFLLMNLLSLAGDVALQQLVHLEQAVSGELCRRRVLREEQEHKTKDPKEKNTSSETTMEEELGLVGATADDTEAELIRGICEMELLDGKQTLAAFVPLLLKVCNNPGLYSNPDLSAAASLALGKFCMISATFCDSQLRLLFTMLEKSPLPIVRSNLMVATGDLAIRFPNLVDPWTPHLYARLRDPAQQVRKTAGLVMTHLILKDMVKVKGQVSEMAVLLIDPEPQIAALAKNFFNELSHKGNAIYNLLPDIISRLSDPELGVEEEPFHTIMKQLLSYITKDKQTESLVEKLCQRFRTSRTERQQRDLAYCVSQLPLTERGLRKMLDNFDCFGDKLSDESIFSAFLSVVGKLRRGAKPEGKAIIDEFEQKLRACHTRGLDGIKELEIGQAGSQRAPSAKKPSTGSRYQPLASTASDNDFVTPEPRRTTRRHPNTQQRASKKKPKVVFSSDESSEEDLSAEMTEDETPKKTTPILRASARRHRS
# Sequence of UniProt Q9BXW6 (Q9BXW6 whole entry, looked up): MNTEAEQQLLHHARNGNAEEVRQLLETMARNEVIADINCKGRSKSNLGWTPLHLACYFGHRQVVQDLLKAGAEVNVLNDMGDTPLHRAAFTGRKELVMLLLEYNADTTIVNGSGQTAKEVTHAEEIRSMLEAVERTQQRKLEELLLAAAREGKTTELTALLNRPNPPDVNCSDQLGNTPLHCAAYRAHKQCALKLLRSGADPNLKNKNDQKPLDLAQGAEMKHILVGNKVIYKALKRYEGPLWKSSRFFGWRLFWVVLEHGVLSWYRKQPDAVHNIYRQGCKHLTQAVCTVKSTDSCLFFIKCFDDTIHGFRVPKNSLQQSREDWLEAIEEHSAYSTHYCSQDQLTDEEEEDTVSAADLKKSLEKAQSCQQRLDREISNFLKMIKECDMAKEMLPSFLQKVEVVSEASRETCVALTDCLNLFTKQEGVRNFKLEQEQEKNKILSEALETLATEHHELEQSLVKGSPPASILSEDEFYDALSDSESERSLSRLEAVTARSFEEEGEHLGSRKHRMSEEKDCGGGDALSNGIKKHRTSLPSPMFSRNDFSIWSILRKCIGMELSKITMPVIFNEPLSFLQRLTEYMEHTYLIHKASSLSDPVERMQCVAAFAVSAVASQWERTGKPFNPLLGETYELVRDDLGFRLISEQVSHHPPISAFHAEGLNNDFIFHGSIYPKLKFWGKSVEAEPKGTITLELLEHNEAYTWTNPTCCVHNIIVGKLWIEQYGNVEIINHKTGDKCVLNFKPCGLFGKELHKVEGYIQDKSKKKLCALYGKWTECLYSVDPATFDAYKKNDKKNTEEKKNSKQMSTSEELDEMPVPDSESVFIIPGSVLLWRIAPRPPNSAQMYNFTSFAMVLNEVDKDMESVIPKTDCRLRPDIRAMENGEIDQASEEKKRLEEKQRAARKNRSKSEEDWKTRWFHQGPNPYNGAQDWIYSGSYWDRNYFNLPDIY
# Sequence of UniProt Q8TAT6 (Q8TAT6 whole entry, looked up): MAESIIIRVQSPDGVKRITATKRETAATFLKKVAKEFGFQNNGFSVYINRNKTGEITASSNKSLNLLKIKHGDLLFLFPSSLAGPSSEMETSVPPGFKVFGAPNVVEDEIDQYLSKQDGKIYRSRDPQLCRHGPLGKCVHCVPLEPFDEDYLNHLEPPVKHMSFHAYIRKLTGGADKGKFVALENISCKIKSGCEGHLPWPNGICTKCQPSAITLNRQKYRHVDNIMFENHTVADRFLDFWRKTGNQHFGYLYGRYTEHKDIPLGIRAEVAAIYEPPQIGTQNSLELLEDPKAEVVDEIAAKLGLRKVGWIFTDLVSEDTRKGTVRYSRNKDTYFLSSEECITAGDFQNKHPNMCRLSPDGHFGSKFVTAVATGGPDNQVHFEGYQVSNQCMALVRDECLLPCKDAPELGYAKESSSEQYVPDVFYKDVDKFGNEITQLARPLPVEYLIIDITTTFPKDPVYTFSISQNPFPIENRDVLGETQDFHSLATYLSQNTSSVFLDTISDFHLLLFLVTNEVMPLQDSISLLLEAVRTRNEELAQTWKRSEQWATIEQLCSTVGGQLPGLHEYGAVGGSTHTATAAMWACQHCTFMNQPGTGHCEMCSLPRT
# Sequence of UniProt Q5JRK9 (Q5JRK9 whole entry, looked up): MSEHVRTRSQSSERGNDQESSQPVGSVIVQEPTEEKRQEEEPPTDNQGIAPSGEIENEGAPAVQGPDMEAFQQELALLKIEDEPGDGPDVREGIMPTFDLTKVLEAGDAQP
# Sequence of UniProt O60934 (O60934 whole entry, looked up): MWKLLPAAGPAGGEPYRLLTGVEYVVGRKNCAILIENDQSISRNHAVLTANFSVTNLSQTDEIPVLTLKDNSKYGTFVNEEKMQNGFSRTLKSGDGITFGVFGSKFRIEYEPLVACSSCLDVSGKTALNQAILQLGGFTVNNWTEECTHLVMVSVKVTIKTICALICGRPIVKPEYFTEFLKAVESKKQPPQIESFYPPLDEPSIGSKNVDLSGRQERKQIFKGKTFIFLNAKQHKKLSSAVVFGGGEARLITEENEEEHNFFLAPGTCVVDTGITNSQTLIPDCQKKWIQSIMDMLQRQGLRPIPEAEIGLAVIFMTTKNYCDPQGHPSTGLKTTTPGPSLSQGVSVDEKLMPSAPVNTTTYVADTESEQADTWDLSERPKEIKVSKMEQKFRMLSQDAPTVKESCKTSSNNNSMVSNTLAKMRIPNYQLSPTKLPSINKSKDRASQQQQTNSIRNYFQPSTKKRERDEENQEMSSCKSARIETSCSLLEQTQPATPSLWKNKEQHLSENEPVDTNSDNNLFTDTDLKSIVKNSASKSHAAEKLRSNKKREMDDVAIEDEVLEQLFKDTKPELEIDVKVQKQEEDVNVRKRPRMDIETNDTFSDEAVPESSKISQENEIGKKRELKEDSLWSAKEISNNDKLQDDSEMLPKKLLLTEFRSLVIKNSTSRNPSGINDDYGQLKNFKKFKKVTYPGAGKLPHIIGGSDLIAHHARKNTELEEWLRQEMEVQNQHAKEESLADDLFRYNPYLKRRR
# Sequence of UniProt Q9BV86 (Q9BV86 whole entry, looked up): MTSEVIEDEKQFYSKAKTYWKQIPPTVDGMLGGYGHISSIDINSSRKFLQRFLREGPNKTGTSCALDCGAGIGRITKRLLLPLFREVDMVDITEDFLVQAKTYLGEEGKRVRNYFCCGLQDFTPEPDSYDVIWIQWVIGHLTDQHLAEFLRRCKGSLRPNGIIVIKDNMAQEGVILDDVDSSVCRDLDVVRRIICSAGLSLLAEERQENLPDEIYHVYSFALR
# Sequence of UniProt O60829 (O60829 whole entry, looked up): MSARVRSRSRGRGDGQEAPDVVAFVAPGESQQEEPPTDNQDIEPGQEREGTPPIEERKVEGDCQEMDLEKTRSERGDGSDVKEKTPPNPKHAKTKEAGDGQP
Target,log2 fold change (erlotinib),log2 fold change [1],log2 fold change [2],log2 fold change [3],log2 fold change [4],log2 fold change [5],log2 fold change [6],log2 fold change [7],log2 fold change [8],log2 fold change (IRAK-1-4 Inhibitor I)
OGT (UniProt O15294),0.021,0.053,0.01,-0.008,0.008,0.024,-0.021,-0.006,0.02,-0.017
NQO1 (UniProt P15559),-0.033,0.081,0.055,-0.08,-0.02,-0.022,-0.192,0.005,0.006,-0.017
NPM3 (UniProt O75607),0.023,-0.047,0.034,0.019,-0.059,-0.013,0.025,-0.004,0.053,-0.028
NUCB2 (UniProt P80303),-0.003,0.018,0.014,-0.018,0.011,-0.015,-0.017,0.003,0.003,0.007
MYH11 isoform 2 (UniProt P35749),-0.015,0.035,0.027,-0.002,-0.092,0.142,-0.038,-0.036,0.047,0.013
NCK1 (UniProt P16333),0.02,0.036,0.04,-0.007,-0.01,-0.009,-0.072,-0.024,0.049,0.002
NTMT1 (UniProt Q9BV86),0.002,0.031,0.02,0.055,-0.001,-0.002,0.014,0.021,0.042,-0.033
NAA38 isoform 2 (UniProt Q9BRA0),0.049,-0.065,0.013,0.019,-0.045,-0.055,0.008,-0.052,0.008,0.031
NELFCD (UniProt Q8IXH7),0.034,0.015,0.007,0.031,-0.019,-0.019,-0.044,-0.004,0.023,-0.036
NPTN (UniProt Q9Y639),-0.047,-0.02,-0.056,-0.421 (active),0.008,0.048,0.17,-0.003,0.007,0.064
NONO (UniProt Q15233),0.021,-0.048,0,-0.006,-0.017,0.025,-0.027,0.014,0.002,0.005
NPLOC4 isoform 2 (UniProt Q8TAT6),-0.022,0.032,-0.004,0.001,-0.012,0.011,-0.016,-0.012,0.007,0.001
PAN2 isoform 2 (UniProt Q504Q3),0,-0.007,-0.015,-0.005,0.052,0.03,0,-0.017,-0.031,0.006
PAXBP1 (UniProt Q9Y5B6),0.019,-0.035,0.025,-0.01,0.018,0.026,-0.04,-0.022,0.029,0.013
NBN (UniProt O60934),-0.026,0.068,0.051,-0.004,-0.024,0.013,-0.044,-0.005,0.013,0.007
MT-CYB (UniProt P00156),0.076,0.141,0.027,0.024,0.015,-0.229,0.126,-0.105,0.025,0.028
MRPL51 (UniProt Q4U2R6),-0.067,-0.05,-0.027,0.08,-0.036,-0.039,0.036,-0.006,-0.09,0.001
ORC3 isoform 2 (UniProt Q9UBD5),-0.006,-0.048,-0.046,0.004,0.053,-0.011,-0.045,-0.015,-0.007,-0.008
MRPS12 (UniProt O15235),-0.015,-0.058,0,-0.044,-0.016,0.019,-0.251,-0.004,-0.127,0.043
NCAPH (UniProt Q15003),0.036,-0.008,-0.006,-0.007,-0.002,-0.012,-0.063,-0.008,-0.018,0
NAA30 (UniProt Q147X3),0.015,-0.027,0.061,0.026,-0.007,-0.046,-0.038,-0.088,-0.031,0.085
NUDT6 (UniProt P53370),-0.01,0.113,-0.02,-0.518 (active),–,-0.008,0.111,-0.06,0.06,0.032
ORC1 (UniProt Q13415),–,–,–,–,–,–,–,0.216,0.05,–
NFATC4 isoform 2 (UniProt Q14934),–,-0.627 (active),–,-0.132,-0.064,–,-0.224,-0.07,-0.012,–
MUC5AC (UniProt P98088),–,–,–,–,–,0.015,–,–,–,-0.074
P2RY1 (UniProt P47900),-0.014,–,-0.07,–,0.148,0.023,–,-0.024,0.094,0.07
NFAT5 isoform 4 (UniProt O94916),–,–,–,–,0.161,–,–,–,–,–

Target,log2 fold change (erlotinib),log2 fold change [1],log2 fold change [2],log2 fold change [3],log2 fold change [4],log2 fold change [5],log2 fold change [6],log2 fold change [7],log2 fold change [8],log2 fold change (IRAK-1-4 Inhibitor I)
MSH6 (UniProt P52701),0.011,0.03,-0.023,0.031,0.041,0.008,-0.025,0,-0.014,-0.008
MYBL2 (UniProt P10244),0.02,0.014,-0.011,0.035,–,0.005,0.078,-0.013,-0.036,0.009
NIPSNAP3A (UniProt Q9UFN0),0.008,-0.014,0.062,-0.03,0.012,0.003,0.015,-0.012,0.002,0.015
NR3C1 isoform 3 (UniProt P04150),0.061,-0.019,-0.058,-0.075,0.09,0.044,–,0.047,-0.064,-0.059
MTA3 (UniProt Q9BTC8),0.025,-0.051,0.02,-0.022,-0.078,-0.046,0,0.004,0.025,0.012
NUMB isoform 2 (UniProt P49757),–,–,–,–,–,0.304,–,–,–,0.021
PAPOLG (UniProt Q9BWT3),0,-0.068,-0.092,0.035,–,0.055,0.041,-0.086,0.104,0.136
NPLOC4 (UniProt I3L3I1),–,–,–,–,-0.029,–,–,-0.128,0.046,–
PARD3B (UniProt Q8TEW8),0.025,–,-0.084,–,–,–,–,–,–,–
MYH6 (UniProt P13533),0.107,–,0.08,–,0.304,0.029,–,-0.049,0.115,0.052
NUDT5 (UniProt C9JYY9),0.098,–,-0.157,–,–,–,–,-0.069,0.034,–
OSBPL1A (UniProt Q9BXW6),0.235,–,0.205,–,0.038,–,–,–,–,–
NAA16 (UniProt Q6N069),–,-0.036,–,-0.022,0.027,-0.127,-0.206,0.136,-0.038,0.017
MYO10 (UniProt Q9HD67),-0.044,-0.13,0.19,0.017,-0.062,0.014,-0.16,–,–,0.102
PAGE2B (UniProt Q5JRK9),0.056,0.038,-0.033,-0.085,–,-0.021,0.093,0.055,0.055,0.148
PANK2 (UniProt Q9BZ23),–,-0.012,–,-0.019,0.011,-0.078,-0.044,-0.008,-0.06,0.14
PAGE4 (UniProt O60829),-0.423,–,0.098,–,0.034,0.015,–,-0.068,-0.095,-0.034
NCAPD2 (UniProt Q15021),0.011,0.011,-0.005,0.032,-0.009,-0.016,-0.025,-0.007,-0.005,-0.001
NOCT (UniProt Q9UK39),-0.129,–,0.061,–,–,0.1,–,-0.134,0.06,0.007
MXRA7 (UniProt P84157),-0.001,0.062,0.118,0.17,–,-0.062,-0.135,0.02,0,-0.043
NUB1 (UniProt H7C5N1),–,–,–,–,–,0.163,–,–,–,0.183
MYLK (UniProt Q15746),–,-0.067,–,0.027,0.025,–,0.345,0.106,-0.262,–
NR2F2 (UniProt P24468),-0.007,–,0,–,-0.192,0.076,–,–,–,0.048
NUP133 (UniProt Q8WUM0),0.01,-0.016,0.006,0.019,-0.018,0.017,-0.023,-0.04,0.015,0.026
MYO9A isoform 4 (UniProt B2RTY4),0.074,0.008,-0.125,-0.045,0.153,-0.007,-0.05,–,–,-0.059
NRIP1 (UniProt P48552),0.031,–,0,–,-0.033,0.024,–,–,–,0.114
OSBP (UniProt P22059),-0.023,-0.056,0.037,-0.006,0.017,-0.031,-0.031,-0.016,0.016,-0.112
